According to ChEMBL document CHEMBL2218924, “A broad activity screen in support of a chemogenomic map for kinase signalling research and drug discovery” (Biochem J, 2013):

Assays:
[1] = molecular target: T1, CDK3/cyclin E (Homo sapiens) (UniProt P24864+O96020+Q00526); settings: at 1 µM
[2] = molecular target: T1, CDK3/cyclin E (Homo sapiens); settings: at 10 µM
[3] = molecular target: T2, Cyclin-dependent kinase 5/CDK5 activator 1 (Homo sapiens) (UniProt Q00535+Q15078); settings: at 1 µM
[4] = molecular target: T2, Cyclin-dependent kinase 5/CDK5 activator 1 (Homo sapiens); settings: at 10 µM
Target sequence in this assay (Q00535 whole entry): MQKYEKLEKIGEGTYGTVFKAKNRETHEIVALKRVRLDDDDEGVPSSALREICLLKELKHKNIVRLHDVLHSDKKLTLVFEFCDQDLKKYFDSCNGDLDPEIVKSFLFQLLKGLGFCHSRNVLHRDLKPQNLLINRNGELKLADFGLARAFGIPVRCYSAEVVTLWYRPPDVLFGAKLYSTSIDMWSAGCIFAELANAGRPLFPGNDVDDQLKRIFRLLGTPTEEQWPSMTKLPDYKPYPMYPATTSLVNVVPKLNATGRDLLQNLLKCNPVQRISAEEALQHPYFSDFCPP
Target sequence in this assay (Q15078 99-307 partner limits assumed): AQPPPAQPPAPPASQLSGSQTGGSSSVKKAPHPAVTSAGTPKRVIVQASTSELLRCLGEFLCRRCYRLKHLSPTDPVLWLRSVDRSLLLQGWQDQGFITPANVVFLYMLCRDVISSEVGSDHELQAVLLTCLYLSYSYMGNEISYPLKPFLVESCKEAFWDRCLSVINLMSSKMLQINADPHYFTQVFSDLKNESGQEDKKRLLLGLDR

[5] = molecular target: T2, Cyclin-dependent kinase 5/CDK5 activator 1 (Homo sapiens); settings: at 1 µM; remark: listed apart in the source
Target sequence in this assay (Q00535 whole entry): as the sequence (Q00535 whole entry) above
Target sequence in this assay (Q15078 99-307 partner limits assumed): as the sequence (Q15078 99-307 partner limits assumed) above

[6] = molecular target: T2, Cyclin-dependent kinase 5/CDK5 activator 1 (Homo sapiens); settings: at 10 µM; remark: listed apart in the source
[7] = molecular target: T3, CDK6/cyclin D3 (Homo sapiens) (UniProt P30281+Q00534); settings: at 1 µM
[8] = molecular target: T3, CDK6/cyclin D3 (Homo sapiens); settings: at 10 µM
[9] = molecular target: T4, Cyclin-dependent kinase 7/ cyclin H (Homo sapiens) (UniProt P51946+P50613); settings: at 1 µM
[10] = molecular target: T4, Cyclin-dependent kinase 7/ cyclin H (Homo sapiens); settings: at 10 µM
[11] = molecular target: T5, CDK9/cyclin T1 (Homo sapiens) (UniProt O60563+P50750); settings: at 1 µM
[12] = molecular target: T5, CDK9/cyclin T1 (Homo sapiens); settings: at 10 µM
[13] = molecular target: T6, Serine/threonine-protein kinase Chk1 (Homo sapiens) (UniProt O14757); settings: at 1 µM
T6 sequence (whole entry): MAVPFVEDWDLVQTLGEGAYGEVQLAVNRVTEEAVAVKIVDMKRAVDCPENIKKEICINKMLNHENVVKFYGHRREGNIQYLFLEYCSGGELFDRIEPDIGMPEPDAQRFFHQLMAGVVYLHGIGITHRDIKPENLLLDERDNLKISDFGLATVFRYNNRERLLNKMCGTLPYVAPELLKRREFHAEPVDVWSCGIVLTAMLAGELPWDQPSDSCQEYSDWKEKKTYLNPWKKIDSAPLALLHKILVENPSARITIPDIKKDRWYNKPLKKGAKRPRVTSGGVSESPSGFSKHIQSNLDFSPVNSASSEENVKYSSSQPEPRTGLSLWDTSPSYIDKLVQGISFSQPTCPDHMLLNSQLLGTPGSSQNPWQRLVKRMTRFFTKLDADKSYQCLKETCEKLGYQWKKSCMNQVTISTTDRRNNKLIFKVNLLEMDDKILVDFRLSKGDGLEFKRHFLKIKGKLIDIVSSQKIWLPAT

[14] = molecular target: T6, Serine/threonine-protein kinase Chk1 (Homo sapiens); settings: at 10 µM
[15] = molecular target: Serine/threonine-protein kinase Chk2 (Homo sapiens) (UniProt O96017); settings: at 1 µM
[16] = molecular target: Serine/threonine-protein kinase Chk2 (Homo sapiens) (UniProt O96017); settings: at 10 µM
[17] = molecular target: Casein kinase I isoform gamma-1 (Homo sapiens) (UniProt Q9HCP0); settings: at 1 µM
[18] = molecular target: Casein kinase I isoform gamma-1 (Homo sapiens) (UniProt Q9HCP0); settings: at 10 µM
[19] = molecular target: Casein kinase I isoform delta (Homo sapiens) (UniProt P48730); settings: at 1 µM
[20] = molecular target: Casein kinase I isoform delta (Homo sapiens) (UniProt P48730); settings: at 10 µM

Casein kinase I isoform gamma-1 (Homo sapiens), sequence (Q9HCP0 whole entry, looked up, canonical isoform): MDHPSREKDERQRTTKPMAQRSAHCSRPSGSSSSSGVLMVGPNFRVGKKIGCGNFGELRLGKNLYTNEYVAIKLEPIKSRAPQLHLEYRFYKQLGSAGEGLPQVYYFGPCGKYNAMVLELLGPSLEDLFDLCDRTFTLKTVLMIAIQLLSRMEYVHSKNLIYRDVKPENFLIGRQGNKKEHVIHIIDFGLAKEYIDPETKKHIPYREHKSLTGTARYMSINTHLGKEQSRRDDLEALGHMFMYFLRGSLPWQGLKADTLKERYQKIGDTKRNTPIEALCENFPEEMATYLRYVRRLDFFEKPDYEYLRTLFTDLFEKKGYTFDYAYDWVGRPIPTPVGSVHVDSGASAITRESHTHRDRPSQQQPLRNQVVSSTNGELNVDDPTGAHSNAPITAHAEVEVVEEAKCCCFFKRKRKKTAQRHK
Casein kinase I isoform delta (Homo sapiens), sequence (P48730 whole entry, looked up, canonical isoform): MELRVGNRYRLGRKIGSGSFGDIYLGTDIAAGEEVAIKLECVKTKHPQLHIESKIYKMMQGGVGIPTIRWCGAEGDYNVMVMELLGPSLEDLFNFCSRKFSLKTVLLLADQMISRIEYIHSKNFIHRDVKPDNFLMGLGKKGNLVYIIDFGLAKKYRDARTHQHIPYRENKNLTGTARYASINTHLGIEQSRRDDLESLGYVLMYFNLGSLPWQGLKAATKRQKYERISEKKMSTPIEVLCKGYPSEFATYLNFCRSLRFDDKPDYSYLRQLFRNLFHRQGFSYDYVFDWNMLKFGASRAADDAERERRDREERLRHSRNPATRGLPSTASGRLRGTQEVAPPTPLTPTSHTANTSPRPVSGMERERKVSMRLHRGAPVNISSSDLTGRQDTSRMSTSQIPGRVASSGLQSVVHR
T1 sequence (O96020 whole entry, looked up): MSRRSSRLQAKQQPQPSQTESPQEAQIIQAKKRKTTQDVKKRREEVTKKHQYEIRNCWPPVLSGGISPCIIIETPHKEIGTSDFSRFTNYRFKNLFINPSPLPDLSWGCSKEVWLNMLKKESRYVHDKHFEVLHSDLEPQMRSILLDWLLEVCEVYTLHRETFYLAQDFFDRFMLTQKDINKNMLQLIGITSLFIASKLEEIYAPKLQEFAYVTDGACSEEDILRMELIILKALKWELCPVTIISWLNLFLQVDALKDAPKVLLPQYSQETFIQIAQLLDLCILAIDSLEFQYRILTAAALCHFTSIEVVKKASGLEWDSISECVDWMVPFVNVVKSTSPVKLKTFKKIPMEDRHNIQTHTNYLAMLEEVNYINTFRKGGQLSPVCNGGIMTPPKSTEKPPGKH
T1 sequence (P24864 whole entry, looked up): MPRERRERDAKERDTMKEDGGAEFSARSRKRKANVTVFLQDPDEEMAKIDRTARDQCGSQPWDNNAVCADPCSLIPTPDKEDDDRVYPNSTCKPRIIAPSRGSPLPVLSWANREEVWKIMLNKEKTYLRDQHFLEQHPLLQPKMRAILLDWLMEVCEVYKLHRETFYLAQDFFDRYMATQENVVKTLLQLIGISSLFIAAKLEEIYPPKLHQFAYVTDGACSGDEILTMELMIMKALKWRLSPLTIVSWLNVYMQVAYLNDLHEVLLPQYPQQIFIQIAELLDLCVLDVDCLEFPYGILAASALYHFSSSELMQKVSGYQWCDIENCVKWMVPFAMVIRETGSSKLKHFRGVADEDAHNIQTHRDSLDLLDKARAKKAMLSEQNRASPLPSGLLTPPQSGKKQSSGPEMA
T1 sequence (Q00526 whole entry, looked up): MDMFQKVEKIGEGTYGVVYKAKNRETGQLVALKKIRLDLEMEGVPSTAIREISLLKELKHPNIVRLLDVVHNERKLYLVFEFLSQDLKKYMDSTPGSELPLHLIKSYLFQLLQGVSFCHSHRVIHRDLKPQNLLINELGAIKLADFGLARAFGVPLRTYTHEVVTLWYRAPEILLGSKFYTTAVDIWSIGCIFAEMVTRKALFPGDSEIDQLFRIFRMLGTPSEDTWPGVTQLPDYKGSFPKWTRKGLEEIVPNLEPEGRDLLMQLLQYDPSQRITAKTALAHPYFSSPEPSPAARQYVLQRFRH
Serine/threonine-protein kinase Chk2 (Homo sapiens), sequence (O96017 whole entry, canonical isoform): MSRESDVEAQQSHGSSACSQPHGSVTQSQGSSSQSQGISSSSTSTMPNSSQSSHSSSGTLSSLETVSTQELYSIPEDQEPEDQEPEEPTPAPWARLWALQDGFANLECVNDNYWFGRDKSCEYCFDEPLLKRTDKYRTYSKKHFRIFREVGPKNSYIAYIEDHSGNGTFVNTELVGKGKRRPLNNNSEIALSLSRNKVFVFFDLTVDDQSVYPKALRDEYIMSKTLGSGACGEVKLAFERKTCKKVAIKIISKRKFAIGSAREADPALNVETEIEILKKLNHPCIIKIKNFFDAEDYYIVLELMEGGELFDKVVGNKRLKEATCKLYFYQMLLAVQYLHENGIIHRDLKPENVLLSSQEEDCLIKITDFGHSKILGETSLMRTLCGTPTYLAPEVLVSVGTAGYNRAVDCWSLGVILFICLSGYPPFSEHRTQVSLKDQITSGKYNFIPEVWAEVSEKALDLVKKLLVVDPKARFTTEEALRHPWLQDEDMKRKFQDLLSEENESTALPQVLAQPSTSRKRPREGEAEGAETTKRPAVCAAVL

| Structure (SMILES) | residual activity [1] | residual activity [2] | residual activity [3] | residual activity [4] | residual activity [5] | residual activity [6] | residual activity [7] | residual activity [8] | residual activity [9] | residual activity [10] | residual activity [11] | residual activity [12] | residual activity [13] | residual activity [14] | residual activity [15] | residual activity [16] | residual activity [17] | residual activity [18] | residual activity [19] | residual activity [20] |
| --- | --- | --- | --- | --- | --- | --- | --- | --- | --- | --- | --- | --- | --- | --- | --- | --- | --- | --- | --- | --- |
| COc1cccc(-c2cc(=O)c3ccccc3o2)c1N | 90% | 84% | 102% | 99% | 112% | 89% | 102% | 100% | 103% | 89% | 104% | 108% | 104% | 90% | 85% | 72% | 95% | 88% | 102% | 87% |
| Oc1ccc(Nc2nc(-c3ccc(Cl)cc3)cs2)cc1 | 108% | 80% | 102% | 90% | 120% | 98% | 112% | 101% | 106% | 89% | 104% | 99% | 99% | 104% | 64% | 40% | 113% | 98% | 79% | 72% |
| O=C(Nc1cccc(Nc2nccc(Nc3cccc(C(F)(F)F)c3)n2)c1)C1CC1 | 98% | 72% | 94% | 98% | 107% | 98% | 102% | 39% | 92% | 86% | 89% | 79% | 72% | 77% | 81% | 48% | 93% | 94% | 82% | 78% |
| O=C1NC(=O)/C(=C/c2ccc3c(c2)OC(F)(F)O3)S1 | 104% | 89% | 102% | 91% | 101% | 94% | 98% | 90% | 88% | 86% | 94% | 77% | 94% | 88% | 93% | 85% | 95% | 94% | 80% | 65% |
| Cc1ccc(S(=O)(=O)/C=C/C#N)cc1 | 93% | 96% | 102% | 101% | 100% | 80% | 95% | 93% | 101% | 90% | 102% | 87% | 99% | 89% | 85% | 78% | 80% | 83% | 96% | 89% |
| O=C1NC(=O)/C(=C\c2ccc3nccnc3c2)S1 | 96% | 68% | 96% | 64% | 97% | 74% | 91% | 86% | 89% | 80% | 60% | 14% | 85% | 91% | 78% | 33% | 92% | 44% | 88% | 46% |
| CC(=O)c1ccc(N2CCOCC2)cc1O | 106% | 83% | 86% | 74% | 95% | 84% | 99% | 89% | 91% | 97% | 85% | 74% | 96% | 93% | 94% | 91% | 97% | 97% | 89% | 94% |
| Cc1ccc(NC2=CC(=O)c3sc(C)nc3C2=O)cc1 | 92% | 95% | 102% | 97% | 107% | 87% | 91% | 85% | 97% | 85% | 104% | 106% | 96% | 87% | 96% | 82% | 97% | 88% | 96% | 88% |
| COc1cc2ncnc(Nc3ccc(O)c(Br)c3)c2cc1OC | 84% | 71% | 84% | 51% | 98% | 67% | 87% | 86% | 81% | 78% | 91% | 41% | 80% | 70% | 46% | 11% | 90% | 41% | 81% | 38% |
| O=C1Nc2ccccc2/C1=C1/Nc2ccccc2/C1=N\OCCC(O)CO (stereo not given) | 21% | 2% | 4% | 4% | 6% | 5% | 16% | 4% | 19% | 2% | 12% | 7% | 68% | 33% | 26% | 3% | 102% | 55% | 35% | 9% |
| CCN(CC)CCCCN1c2ccccc2Oc2ccc(Cl)cc21 | 117% | 94% | 99% | 102% | 100% | 105% | 108% | 103% | 89% | 105% | 108% | 108% | 99% | 103% | 94% | 103% | 102% | 103% | 95% | 96% |
| O=C1NC(=O)c2cc(Nc3ccc(F)cc3)c(Nc3ccc(F)cc3)cc21 | 86% | 66% | 112% | 49% | 81% | 60% | 98% | 86% | 78% | 112% | 100% | 88% | 85% | 103% | 84% | 77% | 86% | 68% | 84% | 45% |
| CC(C)n1cnc2c(NCc3ccccc3)nc(NCCCO)nc21 | 71% | 23% | 40% | 8% | 53% | 8% | 94% | 86% | 62% | 12% | 56% | 7% | 95% | 87% | 86% | 60% | 94% | 49% | 70% | 22% |
